# Bioassay records from PubChem.
# PTHR1 agonist: activates the human parathyroid hormone receptor PTHR1 | Q03431 | HEK293 GP2 PTHR1 cells, GloSensor cAMP luminescence, 1 h | Potency, µM (highest dose often 115 µM), actives largely listed as activators | hit rate 0.075% among 410,000; further: nearly all actives have a fitted effect of over 55% in size
#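 HEK-293-derived GP2 cells expressing PTHR1 and a GloSensor cAMP reporter, 3,000/well, plated overnight, given luciferin plus IBMX (each 0.5 mM as added) for 1 h at 37 °C, then compound for 1 h at 37 °C. Luminescence was read after 15 min at room temperature.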
# Integrin act MD: activates integrin-mediated alleviation for muscular dystrophy | alpha7betagal myoblasts, beta-gal FDG fluorescence, 48 h | Potency, µM (highest dose often 38.3 µM), hits mostly activators | hit rate 0.064% among 350,000; further: nearly all actives have a fitted effect of over 60% in size
#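 alpha7betagal+/- myoblasts (passage 13, 250/well) treated 48 h at 37C with compounds at 1:260 dilution of DMSO stock. Lysed, then beta-galactosidase activity read as FDG fluorescence (ex 480/em 540) after 30 min, with pre-read for autofluorescence.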
# DRD3 antagonist: D3 dopamine receptor (human) antagonism; hit rate 2.5% among 360,000; P35462; D3R cells, DiscoveRx beta-arrestin luminescence, antagonist mode; active compounds read low; max response, negative = inhibition, %; in the data active means max response below about -50%; inconclusive means no clear call, values can overlap the other calls
#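 Cells expressing the human receptor were seeded at 1500 cells/well, incubated overnight at 37 degrees C in 5% CO2, then exposed to library compounds with dopamine controls for 90 minutes at 37 degrees C before luminescent detection.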
# MBNL1-CUG inh: inhibitors of human MBNL1 binding to CUG repeat RNA; Q9NR56; TR-FRET MBNL1-His/biotin-(CUG)12 binding, 665/545 ratio; Potency, µM (doses to about 57.5 µM), usual class: inhibitors; hit rate 0.036% among 280,000; active means well fitted inhibition curve with a large enough effect in the signal ratio, with a control signal flat, not every such curve was filed as active; inconclusive means small, poorly fitted or top-dose-only effect, or effect the other way, or a change in a side signal; inactive means no such curve, though single readings can be large or run the other way; the % refers to the signal ratio
#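 Compound titration spanned 92 nM–58 uM against the MBNL1-His/biotin-(CUG)12 complex. After 60 min at room temperature with 5 nM streptavidin-XL665 and 0.055 ng/ul terbium anti-His, ratiometric 665/545 nm emission (Ex 340 nm) normalized to controls.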
# DRD3 agonist: D3 dopamine receptor (human) agonism; D3R DiscoveRx beta-arrestin cells, luminescence, 90 min; max activation, %; hit rate 0.58% among 410,000; AID 652048; in the data active means max activation above about 30%
#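 Agonist mode: compounds and dopamine controls were applied to plated cells for 90 min at 37 degrees C after an overnight attachment at 1500 cells/well. Luminescent read-out followed 30 - 60 minutes at room temperature with DiscoveRx detection reagent.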
# CBFb RUNX1 block: blocks binding between human CBF-beta and RUNX1. Potency, µM (series often up to 59.8 µM), most hits filed as inhibitors. 230,000 tested, under 10 active. Q01196+Q13951. AlphaScreen CBFb-His/RUNX1-biotin binding, biochemical
# Target sequence (Q01196 whole entry, looked up): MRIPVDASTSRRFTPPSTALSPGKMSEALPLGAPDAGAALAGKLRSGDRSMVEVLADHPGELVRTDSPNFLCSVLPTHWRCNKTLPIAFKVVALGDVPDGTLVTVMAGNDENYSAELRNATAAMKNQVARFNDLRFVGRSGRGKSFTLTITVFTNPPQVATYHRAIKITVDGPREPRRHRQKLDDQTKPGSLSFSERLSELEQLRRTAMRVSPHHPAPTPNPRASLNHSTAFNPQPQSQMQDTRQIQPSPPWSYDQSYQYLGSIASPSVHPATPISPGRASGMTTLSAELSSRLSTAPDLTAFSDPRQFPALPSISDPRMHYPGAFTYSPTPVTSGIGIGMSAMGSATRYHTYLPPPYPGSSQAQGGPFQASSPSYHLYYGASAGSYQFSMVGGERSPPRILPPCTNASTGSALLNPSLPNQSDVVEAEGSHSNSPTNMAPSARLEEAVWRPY
# Target sequence (Q13951 whole entry, looked up): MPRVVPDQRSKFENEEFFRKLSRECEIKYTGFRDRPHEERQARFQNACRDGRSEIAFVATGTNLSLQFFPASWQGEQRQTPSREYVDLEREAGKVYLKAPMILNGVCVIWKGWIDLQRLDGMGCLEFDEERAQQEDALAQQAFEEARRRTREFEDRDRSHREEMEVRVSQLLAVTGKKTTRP
#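 Compounds were screened at multiple concentrations against a preformed CBF-beta(His)/RUNX1(biotin) complex (30 nM of each) for 15 min at room temperature, followed by 90 min with nickel and streptavidin beads and AlphaScreen reading.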
# A number is an active result; n = inactive; u = inconclusive; x = not tested or not shown; ! = not confirmed by another sample; [ ] = another dose, or the depositor's remark. Hits are enriched below; roughly 2.8% of the tested compounds scored in any of these assays. Unless noted, the call rests on the fitted dose curve; in most records, active means well fitted curve in the direction sought with a large enough effect; inconclusive means small, poorly fitted or top-dose-only effect, or another doubt; inactive means no such curve, though single readings can be large; an effect the other way counts as inactive or inconclusive.
SMILES,PTHR1 agonist,Integrin act MD,DRD3 antagonist,MBNL1-CUG inh,DRD3 agonist,CBFb RUNX1 block
O=C(C1CCC(Cn2c(=O)c3sccc3n(Cc3cccc(F)c3)c2=O)CC1)N1CCCCC1 (stereo not drawn),n,x,x,x,n,x
CCC(C)Sc1cccc(-c2nc3cc(C)ccn3c2NCc2ccccc2)c1 (stereo not drawn),n,n,n,x,77,x
CC(C)CCN1CCN(Cc2cccc(-n3cccn3)c2)CC1CCO (stereo not drawn),n,n,n,n,n,n
O=S1(=O)N=C(N2CCN(Cc3ccc4c(c3)OCO4)CC2)c2ccccc21,n,n,-80.8,n,n,n
Cc1cccc(CN2CCN(C(=O)c3ccccc3F)CC2)c1,n,n,-78.1,n,n,n
COc1cc(NS(=O)(=O)c2ccc(NC(=S)NC(=O)CC(C)C)cc2)nc(OC)n1,n,n,-85,n,n,n
O=C(NCCCN1CCN(CCCNC(=O)c2ccccc2F)CC1)c1ccccc1F,n,n,-51,n,n,n
CCOc1ccc2nc(NC(=O)c3nc(SC(C)C)ncc3Cl)sc2c1,n,x,x,x,n,x
CCN(CC)C(=O)Cn1cnc2sc(C(=O)NCCCN3CCOCC3)c(C)c2c1=O,n,n,n,n,n,x
CCn1c(=S)sc2c(=O)n(CC(=O)Nc3ccccc3C(F)(F)F)c(C)nc21,n,u,n,n,32,x
CCCCNC(=O)c1ccc(NS(=O)(=O)c2ccc3[nH]c(=O)[nH]c3c2)cc1,n,n,n,n,n,x
CCN(CC)S(=O)(=O)c1ccc(C(=O)Nc2cccc(C)c2)cc1,n,n,-82.6,n,n,n
Cc1c(/C=N\NC(=O)C2COc3ccc(C(C)(C)C)cc3O2)c2ccccc2n1C (stereo not drawn),n,n,n,n,58,n
COc1ccccc1/C=C/C(=O)OC(C)CN1CCOCC1 (stereo not drawn),n,n,-83,n,n,n
Cc1cccc(C(=O)Oc2c(Sc3ccccc3)c(C)nn2C(C)(C)C)c1,n,x,x,x,n,x
COC(=O)c1c(-c2ccc(OC)cc2)sc2ccc(-c3ccc4c(c3)OCO4)cc12,n,n,n,x,n,x
CCCCN(C(=O)c1ccccc1F)c1c(N)n(CCC)c(=O)[nH]c1=O,n,n,n,n,33,x
CC(=O)Oc1ccc2c(c1)CC[C@@H]1[C@@H]2CC[C@]2(C)[C@@H](O)CC[C@@H]12,x,x,x,x,n,x
O=C1c2ccccc2C(=O)C1c1ccc(Br)cc1,n,n,n,u,87.8!,x
CCOC1=C2[C@H](c3ccccc3)N(S(=O)(=O)c3ccc(C)cc3)C(C(C)(C)C)[C@H]2n2c(=O)n(-c3ccccc3)c(=O)n2C1 (stereo partly drawn),n,x,n,x,n,x
O=c1oc2cc(Oc3ccc(C(F)(F)F)cc3[N+](=O)[O-])ccc2c2c1CCC2,n,n,n,n,n,n
CC(=O)c1cccc(NC(=O)/C=C/c2ccc([N+](=O)[O-])s2)c1,n,n,-68.7,u,n,n
CCN1CCN(C(=O)Cn2c(=O)sc3ccccc32)CC1,n,n,-98,n,n,n
Cn1c(=O)n(C)c2cc([N+](=O)[O-])c(N3CCN(CCO)CC3)cc21,n,n,n,u,n,n
Cc1ccc(C)c(N2CCN(CC3CC=CCC3)CC2)c1 (stereo not drawn),n,n,-72.9,n,n,n
SMILES,PTHR1 agonist,Integrin act MD,DRD3 antagonist,MBNL1-CUG inh,DRD3 agonist,CBFb RUNX1 block
CCCCCCSc1ccc(-c2nc3ccc(C)cn3c2NCc2ccccc2)cc1,n,n,n,x,n,x
Cc1occc(=O)c1O,n,x,-53,n,n,n
CC(CN1CCCCC1)OC(=O)C1c2ccccc2Oc2ccccc21 (stereo not drawn),n,n,-63,n,n,n
Cc1ccc(COC(=O)c2nn(-c3ccccc3)nc2N)cc1,n,n,n,n,n,u
Cc1cc(C)nc(N/N=C/c2cccc(Cl)c2)n1,n,n,n,n,n,n
COc1cc2[nH]c(-c3ccc(C)cc3)cc(=O)c2cc1OC,n,n,-112,n,n,n
CCCc1ccc(C(O)c2ncc(-c3ccccc3F)[nH]2)cc1 (stereo not drawn),n,x,n,x,n,x
O=C(O)c1cccc(NC(=O)c2ccc3c(c2)C(=O)N(C2CCCCC2)C3=O)c1,n,n,n,u,n,x
COc1ccc(-c2sc3ccc(OC)cc3c2C#Cc2cncn2C)cc1,u,n,n,x,34.3,x
COC(=O)c1ccc(NC(=O)C(=O)NCCc2sc(-c3cccc(F)c3)nc2C)cc1,n,x,x,x,n,x
O=C(COC(=O)CCc1c[nH]c2ccccc12)Nc1ccccc1,n,n,u,x,n,x
O=C(NCCc1ccccc1)c1c(O)c2cccc3c2n(c1=O)CC3,n,n,n,n,n,n
CNC[C@H](CC1CCCCC1)NC[C@H](CO)NCC1(c2ccccc2)CC1,n,n,n,n,n,x
COCCN1C(=O)N[C@@H](c2cccs2)C(C(C)=O)=C1C,n,n,n,x,35,n[13.1 µM]
COc1cc(C2c3cc4c(cc3OC(NCCc3ccccc3)C2C)OCO4)cc(OC)c1OC (stereo not drawn),n,n,n,x,n,x
COC(=O)[C@@]12C[C@@H](CC(=O)N3CCOCC3)C(=O)N(Cc3ccc4c(c3)OCO4)C1=CCC(C)(C)C2,n,x,u,x,35,x
CCn1cc(C(=O)N[C@H](C(=O)NCCO)C(C)C)c(=O)c2cc3c(cc21)OCO3,n,n,n,n,51,x
O=C(c1ccc(Cl)cc1)C(CN1CCCCC1)c1ccccc1 (stereo not drawn),n,n,-73,n,n,x
Cc1ccc(S(=O)(=O)c2cn(Cc3ccccc3Cl)c3ccc(F)cc3c2=O)cc1,n,x,x,x,n,x
O=C(CC(NS(=O)(=O)c1ccc(Cl)cc1)c1ccco1)N1CCc2ccccc21 (stereo not drawn),n,n,-69,n,n,n
CCCN1CCC(C(=O)NC(c2ccc(F)cc2)c2ncccc2C)CC1 (stereo not drawn),n,x,-57.0,x,n,x
O=C1c2ccccc2C(=O)c2c(O)c(O)cc(O)c21,n,x,-66.9,x,n,x
N#Cc1ccccc1NC(=O)CSc1nnc(-c2ccncc2)o1,n,n,u,n,n,n
